Compound activity deposited in PubChem by National Center for Advancing Translational Sciences (NCATS).
Hits are enriched below; roughly 9.2% of the tested compounds scored in any of these assays.
NPC1 promoter act = activates the NPC1 promoter; Huh7 NPC1 promoter luciferase reporter, 24 h; 320,000 tested, 2.4% active; Potency, µM (doses to about 9.22 µM), usual class: activators; further: nearly all actives have a fitted effect of over 60% in size
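Stably transfected Huh7 (NPC1 promoter→luciferase), 1500 cells/well in Opti-MEM + 10% FBS, 2 h settle, then compound 24 h at 37 °C. Luminescence after 10 min with Amplite reagent.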
FLuc modulator = counter-screen for miR-21 project: firefly luciferase inhibitors or activators | 360,000 tested, 6.9% active | AID 588342 | P08659 | Potency, µM (series often up to 57.5 µM), most hits filed as inhibitors | purified FLuc, Km substrates, luminescence inhibition; further: nearly all actives have a fitted effect of over 55% in size
Target sequence (P08659 whole entry, looked up): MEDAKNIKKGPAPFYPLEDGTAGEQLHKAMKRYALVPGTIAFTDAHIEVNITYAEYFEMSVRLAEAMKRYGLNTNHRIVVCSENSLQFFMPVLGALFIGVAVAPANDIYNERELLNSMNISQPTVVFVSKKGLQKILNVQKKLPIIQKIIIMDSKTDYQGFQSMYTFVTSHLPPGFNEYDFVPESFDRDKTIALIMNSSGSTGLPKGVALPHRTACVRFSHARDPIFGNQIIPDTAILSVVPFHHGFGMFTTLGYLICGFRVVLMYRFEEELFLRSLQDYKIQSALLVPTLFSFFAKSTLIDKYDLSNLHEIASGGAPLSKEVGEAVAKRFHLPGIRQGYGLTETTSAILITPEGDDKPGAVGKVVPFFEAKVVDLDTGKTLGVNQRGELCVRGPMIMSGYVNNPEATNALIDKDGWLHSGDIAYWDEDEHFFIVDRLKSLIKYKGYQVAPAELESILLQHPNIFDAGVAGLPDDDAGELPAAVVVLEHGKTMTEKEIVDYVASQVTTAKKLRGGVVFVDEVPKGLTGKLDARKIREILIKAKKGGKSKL
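Purified P. pyralis luciferase, 10 nM final, with Km-level 10 uM D-luciferin and 10 uM ATP in 50 mM Tris acetate pH 7.5, 10 mM Mg acetate, 0.01% Tween-20, 0.05% BSA; 6-point qHTS titration about 60 µM downward; luminescence read.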
SMN2 splice up = increases expression of the SMN2 splice variant. HEK293 SMN2-luciferase splicing reporter, luminescence, 30-36 h. Potency, µM (highest dose often 46.1 µM), usual class: activators. 210,000 tested, 2.8% active. AID 1458; further: nearly all actives have a fitted effect of over 55% in size
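HEK293 cells carry an SMN2 minigene-luciferase reporter in which exon 7 inclusion puts luciferase in frame. Cells were seeded at 2000 cells/well, attached for 10-12 hours, then exposed to compounds for 30-36 hours at 37C before ONE-Glo luminescence.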
ELG1 genotox = induces genotoxicity in HEK293T cells with luciferase-tagged ELG1; HEK293T ELG1-luciferase reporter, luminescence, 16 h; Potency, µM (highest dose often 46 µM), most hits filed as activators; 330,000 tested, 1.3% active; AID 504466; further: nearly all actives have a fitted effect of over 60% in size
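Quantitative HTS format in 1536-well plates. HEK293T ELG1-luciferase reporter cells receive test compound and are incubated 16 hr at 37 °C, 5% CO2; ONE-Glo added, 30 min room temperature, then luminescence read.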
ELG1 DNA repair = ELG1-dependent DNA repair inhibition; Potency, µM (titrated, usually from 46.1 µM), most hits filed as inhibitors; HEK293T ELG1-luciferase reporter, luminescence, 16 h; DNA damage induced by 5-fluorouridine; 330,000 tested, 2.3% active; further: nearly all actives have a fitted effect of over 55% in size
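Cells (2,000 per well) received 5-fluorouridine plus test compound or DMSO and were incubated 16 hr at 37 °C, 5% CO2. Luciferase activity was read by luminescence 30 min after ONE-Glo addition; signal suppression marked inhibition of damage-induced ELG1 function.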
Rab9 promoter act = activators of Rab9 promoter | Huh7 Rab9 promoter-luciferase reporter, luminescence, 24 h | Potency, µM (highest dose often 9.22 µM), hits mostly activators | 320,000 tested, 2.8% active | AID 485297; further: nearly all actives have a fitted effect of over 60% in size
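Luminescence read-out: Huh7 cells stably expressing Rab9-luciferase, treated 24 h with compound at 37 °C, then lysed with luciferase reagent for 10 min at ambient before reading.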
Numbers stand for hits; . = inactive; ? = inconclusive; / = no result shown; [ ] = another dose, or the depositor's remark. The call rests on the fitted dose curve; in most records, active means well fitted curve in the direction sought with a large enough effect; inconclusive means small, poorly fitted or top-dose-only effect, or another doubt; inactive means no such curve, though single readings can be large; an effect the other way counts as inactive or inconclusive.

SMILES	NPC1 promoter act	FLuc modulator	SMN2 splice up	ELG1 genotox	ELG1 DNA repair	Rab9 promoter act
Cn1ccc2cc(-c3csc(N4CCC(C(N)=O)CC4)n3)ccc21	2.8µM	12µM	/	.	.	1.3µM
COc1ccc2nc(SCC(=O)N3CCCCCC3)c(C#N)cc2c1	.	?	.	.	.	.
Cc1nc(Cl)cc(N/N=C/c2ccc(O)cc2O)n1	.	13µM	/	.	?	.
COc1ccc(OC)c(CCNC(=O)Cn2nc(C)c3c(C)n(-c4ccccc4)nc3c2=O)c1	.	.	/	.	7.3µM	.
CC1(C)Oc2ccc3ccc(=O)oc3c2/C(=C/NCCN/C=C2\C(=O)C(C)(C)Oc3ccc4ccc(=O)oc4c32)C1=O	.	.	.	.	8.2µM	.
Cc1cc(-n2nnc3ccccc32)nc2ccccc12	.	.	0.224µM	.	?	.
CCOC(=O)c1c(NC(=O)CSc2nc3ccc(C)cc3[nH]2)sc2c1CC(C)(C)NC2(C)C	.	.	/	.	.	.
Cc1ccc(NC(=O)/C(C#N)=C/c2cccs2)c(C)c1	2µM	.	13µM	?	?	3.5µM
CCCC(=O)NC(=S)Nc1sc2c(c1C(N)=O)CCC2	.	4.3µM	?	.	?	.
CCc1ccc(NC(=S)N2CCN(S(=O)(=O)c3ccccc3)CC2)cc1	.	.	/	.	.	.
O=C(Nc1cccc(Cl)c1)c1c(NC(=O)C(F)(F)F)sc2c1CCCC2	/	16.9µM	.	/	/	/
CCOC(=O)c1c(NC(=O)c2c(C(=O)O)cccc2[N+](=O)[O-])sc2c1CCCC2	.	.	/	.	.	.
Oc1ccc(C2=NNC(c3ccc(O)cc3)=NN2)cc1	.	.	/	.	.	.
CCOc1cccc2sc(NC(=O)c3ccc(S(=O)(=O)N4CCc5ccccc54)cc3)nc12	/	.	/	/	/	/
Cc1cc(/C(N)=N/OC(=O)c2ccc(Cl)cc2)no1	3.55µM	1.51µM	/	11.6µM	?	3.16µM
Cc1ccc(NC(=O)COc2ccc(CCO)cc2-n2nc3ccccc3n2)cc1C	.	.	.	.	18µM	.
CC(C)c1ccc(NC(=O)c2cc3c(=O)oc4ccccc4c3s2)cc1	/	.	.	/	/	/
COc1ccc(C(=O)Cn2c(N3CCOCC3)nc3c2c(=O)n(C)c(=O)n3C)cc1	.	.	.	.	.	.
CN(C)CCCN(C(=O)c1cccs1)c1nc(-c2ccccc2)cs1	.	.	7.9µM	?	.	.
O=C(CSCc1ccccc1)Nc1ccccc1C(=O)Nc1ccc(C(=O)O)cc1	.	?	/	.	.	.
CC(/C=N/NC(=O)c1cc(-c2cccnc2)nc2c1c(C)nn2-c1ccccc1)=C\c1ccccc1	.	.	/	.	5.8µM	.
c1ccc(OCCSc2nnnn2C2CCCCC2)cc1	0.56µM	2.1µM	11µM	?	?	1µM
Cc1cccc(OCC(=O)OCc2cc(=O)n3nc(C4CC4)sc3n2)c1	/	.	/	/	/	/
CCN(CC)S(=O)(=O)c1cc(NC(=O)C(C)N2CCN(c3ccccn3)CC2)ccc1C (centres undefined)	.	.	.	.	21µM	.
O=C(c1cc2ccc([N+](=O)[O-])cc2oc1=O)N1CCOCC1	.	.	.	.	.	.
SMILES	NPC1 promoter act	FLuc modulator	SMN2 splice up	ELG1 genotox	ELG1 DNA repair	Rab9 promoter act
Cc1ccc(OCCN2C(=O)C(=O)c3cc(C)ccc32)cc1	.	15µM	.	?	.	.
Nc1nc2sc3c(c2c(=O)s1)CCCC3	.	10.7µM	?	16.4µM	?	?
C#CCOc1ccc(/C=C2/C(=O)N(c3cccc(C(=O)O)c3)N=C2C)cc1OC	.	12µM	/	.	?	.
Cc1cc(-c2ccc([N+](=O)[O-])cc2)nc2ccccc12	.	?	?	.	.	.
CCCCCc1ccc(OCCC[n+]2ccccc2)c(CCCCC)c1	.	.	/	.	?	.
Cc1ccc(C(C)(C)C)cc1	/	/	.	/	/	/
Cc1ccc(Nc2nnc(SCC(=O)NC(Cc3c[nH]c4ccccc34)C(=O)O)s2)cc1 (centres undefined)	.	19µM	.	.	.	.
O=C(Oc1c(CN2CCOCC2)cc(Cl)c2cccnc12)c1ccccc1	.	.	.	.	23µM	.
COc1cccc(C2c3c(-c4ccccc4)n[nH]c3C(=O)N2c2ccc(C(=O)O)cc2)c1 (centres undefined)	.	.	.	.	.	.
COc1cc(C)ccc1OCc1cc(C(=O)N2CCN(C3CCCCC3)CC2)no1	?	16.9µM	/	?	?	?
Cc1ccc(-c2ccc(SCC(=O)NCC3CCCO3)nn2)cc1 (centres undefined)	.	17µM	.	.	.	.
O=C(NCCc1c[nH]c2ccccc12)c1cnc2sccn2c1=O	3.5µM	15µM	14µM	8.2µM	?	4.5µM
CC(=O)c1ccc(N2Cc3ccccc3C2=NC(=O)c2cccs2)cc1	?	?	14.1µM	?	?	?
Cc1ccc(Nc2c(-c3ccc(N4CCOCC4)cc3)nc3ccc(C)cn23)cc1	/	.	.	/	/	/
CCn1c(SCC(=O)Nc2ccc(C)c(C)c2)nnc1-c1nonc1NC(C)=O	/	.	/	/	/	/
CCC(C(=O)NC1CCCC1)N(C(=O)c1snc(C(N)=O)c1N)c1ccc(C)cc1C (centres undefined)	.	.	/	.	?	.
COc1ccc(C(=O)Oc2cccc(Nc3ncnc4ccccc34)c2)cc1OC	.	?	.	.	16.4µM	.
CCCc1cc(C(=O)NC2CCCCC2)no1	4µM	?	14µM	16µM	?	?
CC1CN(c2nc3ccccn3c(=O)c2/C=C(\C#N)C(N)=O)CC(C)O1 (centres undefined)	.	.	/	.	.	.
CCOc1cc(NC(=S)NCC2CCCO2)c(OCC)cc1NC(=O)c1ccc(C)cc1 (centres undefined)	.	.	.	.	.	.
Cc1cccc(C(=O)N[C@H](C(=O)OCC(=O)NC2CCS(=O)(=O)C2)C(C)C)c1 (some centres undefined)	.	.	.	.	.	.
Cc1cc(CN2C(=O)c3ccccc3C2=O)cc(N2CCOCC2)c1	.	.	.	.	.	.
Cc1ccc(C(=O)Nc2ccccc2C(=O)NCC2CCCO2)cc1 (centres undefined)	.	15µM	/	.	?	.
CC(=C/c1ccc(C(C)C)cc1)/C=N/NC(=O)c1ccncc1	.	2.69µM	.[1.84 µM]	.	?	.
CCc1oc(C(=O)OC)cc1CSC(=N)N	.	.	/	.	.	.
S=C(Nc1ccccc1)c1ccccn1	3.5µM	8.5µM	?	?	?	2.8µM
O=C(CN1C(=O)CC(c2ccccc2)=Nc2ccccc21)NCc1ccccc1	.	.	.	.	.	.
